# From PubChem BioAssay AID1347088 (National Center for Advancing Translational Sciences (NCATS), 2019)
# Records with an inconclusive call do not appear. Activity calls are given as the source filed them. Calls follow the shape of the full dose curve.
# Assay: qHTS for Inhibitors of the Functional Ribonucleoprotein Complex (vRNP) of Lymphocytic Choriomeningitis Arenaviruses (LCMV): Viability assay - Alamar blue signal for LCMV Confirmatory Screen
# Details: LCMV vRNP confirmatory screen cells; series mostly up to 53.9 µM; viability change, negative = toxic: at the top concentration
SMILES,"viability change, negative = toxic",Potency
CCC(C)c1nccnc1OC (stereo not given),-4.73% [at 110 µM] (inactive),
Fc1ccc(CNc2ncnc3ccc(F)cc23)cc1,-18.6% (inactive),
Cc1ncc([N+](=O)[O-])n1CC(C)O (stereo not given),-3.13% (inactive),
Cc1ccc2c(c1)C1CN(C)CCC1N2 (stereo not given),-22.8% [at 19.4 µM] (inactive),
CC[C@@]1([C@@H]2O[C@@H]([C@H]3O[C@@](O)(CO)[C@H](C)C[C@H]3C)C[C@H]2C)CC[C@H]([C@]2(C)CC[C@]3(C[C@H](O)[C@@H](C)[C@@H]([C@@H](C)[C@@H](OC)[C@H](C)C(=O)O)O3)O2)O1,,5.95 µM (active)
CCn1c(-c2nonc2N)nc2cnc(Oc3cccc(NC(=O)c4ccc(OCCN5CCOCC5)cc4)c3)cc21,,24.3 µM (active)
Cn1cc(-c2ccncc2)c(-c2ccc(OCc3ccc4ccccc4n3)cc2)n1,,38.5 µM (active)
CCc1cncnc1N1CCN(Cc2nc3ccc(C(F)(F)F)cc3[nH]2)CC1,,35.2 µM (active)
COc1ccc(Cc2nccc3cc(OC)c(OC)cc23)cc1OC,,inactive
CCCCCC[C@H]1C(=O)O[C@H](C)[C@H](NC(=O)c2cccc(NC=O)c2O)C(=O)O[C@@H](C)[C@@H]1OC(=O)CC(C)C,-22.3% (inactive),
CN1C(C(=O)Nc2ccccn2)=C(O)c2ccccc2S1(=O)=O,4.12% (inactive),
CC(O)C(O)[C@H]1CNc2nc(N)[nH]c(=O)c2N1 (stereo not given in full),-3.99% (inactive),
C=C1CC[C@@H]2[C@](C)(CO)[C@H](O)CC[C@@]2(C)[C@@H]1/C=C/C1=CCOC1=O,-3.58% (inactive),
O=C1Cc2cc(CCN3CCN(c4nsc5ccccc45)CC3)c(Cl)cc2N1,,inactive
O=c1[nH]c2ccccc2n1C1CCN(CCCC(c2ccc(F)cc2)c2ccc(F)cc2)CC1,6.55% (inactive),
